Bioassay records deposited in PubChem BioAssay by several laboratories.
This is a sample that favours compounds with a hit; in the whole collection about 5.4% have one here.
AHR act: activators of human aryl hydrocarbon receptor | P35869 | AHR-responsive luciferase reporter cells, luminescence | activation, % at 5 µM | hit rate 2.5% among 320,000; in the data active = activation above about 47%;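 also: 0% = vehicle wells and 100% = reference agonist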
Target sequence (P35869 whole entry, looked up): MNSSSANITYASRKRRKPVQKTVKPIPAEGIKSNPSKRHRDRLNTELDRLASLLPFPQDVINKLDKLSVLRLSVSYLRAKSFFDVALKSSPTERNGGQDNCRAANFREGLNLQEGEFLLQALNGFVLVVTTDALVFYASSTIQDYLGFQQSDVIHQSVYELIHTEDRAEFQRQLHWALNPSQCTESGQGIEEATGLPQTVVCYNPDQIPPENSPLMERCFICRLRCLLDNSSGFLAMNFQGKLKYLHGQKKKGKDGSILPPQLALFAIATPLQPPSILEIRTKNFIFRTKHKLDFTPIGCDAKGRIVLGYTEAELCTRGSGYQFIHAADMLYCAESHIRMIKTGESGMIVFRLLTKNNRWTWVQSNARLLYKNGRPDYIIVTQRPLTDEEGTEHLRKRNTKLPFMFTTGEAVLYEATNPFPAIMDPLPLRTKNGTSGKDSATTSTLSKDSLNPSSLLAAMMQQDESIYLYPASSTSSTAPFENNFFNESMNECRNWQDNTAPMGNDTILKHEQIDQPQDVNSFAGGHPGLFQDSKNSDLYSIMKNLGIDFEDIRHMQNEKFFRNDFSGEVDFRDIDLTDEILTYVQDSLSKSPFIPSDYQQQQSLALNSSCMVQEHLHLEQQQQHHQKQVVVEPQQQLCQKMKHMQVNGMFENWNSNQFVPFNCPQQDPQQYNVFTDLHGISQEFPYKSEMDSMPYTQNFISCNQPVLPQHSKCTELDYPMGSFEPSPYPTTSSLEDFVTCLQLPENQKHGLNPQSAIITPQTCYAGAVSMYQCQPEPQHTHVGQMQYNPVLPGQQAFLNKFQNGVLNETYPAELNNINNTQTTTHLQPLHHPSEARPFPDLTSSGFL
HSF1 activator: increases HSF-1 driven luciferase reporter signal; NIH3T3-HGL HSF-1 luciferase reporter, MG132, 8 h; 100% = twice DMSO control signal; activation, % at 9 µM; hit rate 1.7% among 300,000;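 active = mean replicate activation of at least 50% with a set share of replicates each reaching 50%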;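 also: 0% = median of the neutral control wells and 100% = twice that signal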
FXN GAA850 act: activators of GAA850 frataxin (FXN) promoter. activation, % at 6 µM. hit rate 0.56% among 360,000. HEK293 lucGAA850 FXN promoter luciferase reporter, 24 h; percent of 10 µM SAHA response;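 active = activation above the average of all compounds screened plus 3 SD, cutoff fixed separately per campaign, cut at about 7.5% in these data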;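 also: 0% = DMSO wells and 100% = 10 µM SAHA wells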
HSF1 inhib: HSF1 inhibition; NIH3T3-HGL HSE-luciferase, MG132-induced, luminescence 8 h; active compounds read low; activity change, negative = inhibition, % at 7.5 µM (by protocol); hit rate 0.77% among 300,000; AID 2098;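 active = more than half of replicate wells show activity change below -50%, luminescence cut by over half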;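 also: luciferase reports HSF-1 transcriptional activity via heat shock element; 0% = median of DMSO wells and -100% = zero luminescence signal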
NR0B1 inh: inhibitors of human orphan nuclear receptor DAX1 (NR0B1) | HEK293 Gal4-DAX1 luciferase reporter, luminescence | inhibition, % at 6.75 µM | hit rate 0.99% among 340,000;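 active = inhibition above the mean over all tested compounds plus 3 SD, cut at about 4.2% in these data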;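 also: 0% = DAX1-transfected cells with DMSO and 100% = empty-vector control cells with DMSO; inhibition shows as a rise in luminescence from relieved DAX1 repression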
The depositor's hits bear a star.

Screening CCOC(=O)C1(Cc2cccc(F)c2)CCN(C(=O)c2cnccn2)CC1 returned AHR act 5.4, HSF1 activator 11.6, FXN GAA850 act 2.0, HSF1 inhib 1.7 and NR0B1 inh -0.8.
`CCCN1CCN(C(=O)c2cc(COc3ccc4ncccc4c3)on2)CC1` gave AHR act -4.3, HSF1 activator -66.3, FXN GAA850 act -1.9, HSF1 inhib -57.0* and NR0B1 inh -3.3.
`CCN1C(=O)[C@H]2[C@@H](c3ccc(-c4cccc(Cl)c4)cc3)N[C@@](C)(C(=O)OC)[C@H]2C1=O` gave AHR act 4.0, HSF1 activator 1.1, FXN GAA850 act -1.6, HSF1 inhib 0.3 and NR0B1 inh -0.6.
`CC1CCCCC1NC(=O)C1CCC(CNS(=O)(=O)c2cccc3cccnc23)CC1` (stereo not given) gave AHR act 1.9, HSF1 activator 11.6, FXN GAA850 act 1.3, HSF1 inhib -0.5 and NR0B1 inh -0.8.
Cc1ccc(C)c(S(=O)(=O)N2CCCC2CNC(=O)C(=O)NCc2ccccn2)c1 (stereo not given) was read as AHR act 5.9, HSF1 activator 10.2, FXN GAA850 act 0.8, HSF1 inhib -1.7 and NR0B1 inh -0.4.
Cc1cccc(-c2nnc(-c3ccc4ccccc4c3)o2)c1 was read as FXN GAA850 act 4.8 and NR0B1 inh 4.3*.
Screening N#C/C(=C\c1cn(Cc2cccc(F)c2)c2ccccc12)C(=O)NCc1ccco1 returned AHR act 1.8, HSF1 activator 67.7*, FXN GAA850 act 3.9, HSF1 inhib 43.3 and NR0B1 inh -2.0.
COc1ccc(C(=O)Nc2ccc(O)c3ccccc23)cc1 was read as AHR act 38.6, HSF1 activator 15.0, FXN GAA850 act -3.0, HSF1 inhib 7.0 and NR0B1 inh 3.5.
For OCCC1CN(Cc2ccccc2O)CCN1CCCc1ccccc1 (stereo not given) the results were AHR act 1.2, HSF1 activator -4.7, FXN GAA850 act 0.2, HSF1 inhib -12.6 and NR0B1 inh -0.7.
For Cc1ccc(C(=O)Nc2nc(-c3cccnc3)cs2)o1 the results were AHR act 69.9*, HSF1 activator 16.9, FXN GAA850 act 1.7, HSF1 inhib 9.5 and NR0B1 inh -0.1.
Screening COc1cc(-c2nc(-c3ccccc3)c(-c3cccs3)[nH]2)cc(OC)c1OC returned AHR act 70.1*, HSF1 activator 27.2, FXN GAA850 act -7.2, HSF1 inhib 20.2 and NR0B1 inh 2.3.
Cc1ccc(NC(=S)Nc2ccccn2)c(C)c1 was read as AHR act 0.0, HSF1 activator 60.3*, FXN GAA850 act 4.5, HSF1 inhib 22.2 and NR0B1 inh 1.1.
Cc1nc2c(oc3ccc(Cl)cc32)c(=O)[nH]1 was read as AHR act 3.6, HSF1 activator -6.8, FXN GAA850 act 1.0, HSF1 inhib 2.0 and NR0B1 inh -0.8.
CC(Sc1ccc(Cl)cc1)C(=O)Nc1ccc2c(c1)OCO2 (stereo not given) was read as AHR act 9.6, HSF1 activator -1.2, FXN GAA850 act 2.3, HSF1 inhib 3.4 and NR0B1 inh -0.7.
COc1cccc(CC(=O)OCC(=O)N(C)CC(=O)Nc2ccc(Cl)c(C(F)(F)F)c2)c1 was read as AHR act 0.5, HSF1 activator 24.4, FXN GAA850 act -0.4, HSF1 inhib 4.8 and NR0B1 inh 1.0.
Cc1ccccc1C(=O)NC(C(N)=O)P(=O)(OC(C)C)OC(C)C (stereo not given) was read as AHR act -1.2, HSF1 activator 4.6, FXN GAA850 act -1.3, HSF1 inhib 1.7 and NR0B1 inh 2.2.
CC(=O)N1CCC(=NNc2nc3ccccc3[nH]2)CC1 was read as AHR act 62.6*, HSF1 activator -9.8, FXN GAA850 act 4.9 and HSF1 inhib -13.6.
Screening CC1CCCN(C(=O)c2ccccc2OC2CCN(S(C)(=O)=O)CC2)C1 (stereo not given) returned AHR act -0.6, HSF1 activator 64.1*, FXN GAA850 act 0.1, HSF1 inhib 23.4 and NR0B1 inh 3.3.
`Cc1nnc(SC(C)C(=O)NC2CCCCC2C)n1N` (stereo not given) gave AHR act -0.1, HSF1 activator 12.6, FXN GAA850 act 0.2, HSF1 inhib 3.7 and NR0B1 inh 4.3*.
For CC(=O)Nc1ccc(NC(=O)CCCc2ccccc2)cc1 the results were AHR act -1.2, HSF1 activator 5.7, FXN GAA850 act 1.4, HSF1 inhib -4.1 and NR0B1 inh -0.8.
`O=S(=O)(NCCN1CCOCC1)c1cc(Cl)c(Cl)cc1Cl` gave AHR act 1.5, HSF1 activator 19.2, FXN GAA850 act 0.5, HSF1 inhib 3.1 and NR0B1 inh 0.2.
